A short description of experiment [1]: E. coli DRC41 culture turbidity changes, primary screen, E. coli filamentation inducer project, strain DRC41, OD650, 48 h (AID 1152).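 Also: E. coli MC1000 strain DRC41 lacking acrAB efflux pump and sulA.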 As to conditions: E. coli DRC41 (acrAB sulA), higher = more signal, called active from +8 up or from −8 down.
Experiment [2] is described as follows: small-molecule binders of probe aLefty1, primary screen, biochemical, small-molecule microarray, 635/667 nm fluorescence (AID 1153).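 Also: score merges spot fluorescence with signal-to-noise ratio from the scanned slide images.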 To be noted: higher = more signal.
The nature of experiment [3]: PSAC antagonists in infected red cells, primary screen, cell-based, P. falciparum Indochina, OD700, 1 h (AID 1154). To be noted: P. falciparum Indochina infected RBC osmotic lysis, higher = more signal, called active from +8 up or from −8 down.
A short description of experiment [4]: PSAC antagonists in infected red cells, primary screen, cell-based, P. falciparum Indochina, OD700, 2 h (AID 1155).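 Also: lysis reports solute entry through the parasite surface anion channel PSAC; channel blockers reduce lysis of infected cells.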 As to conditions: P. falciparum Indochina infected erythrocytes, osmotic lysis OD700; higher = more signal, called active from +8 up or from −8 down.
Experiment [5] is described as follows: osmotic lysis modulators in infected erythrocytes, primary screen, PSAC antagonist project, cell-based, P. falciparum Indochina, OD700, 3 h (AID 1156). As to conditions: higher = more signal, called active from +8 up or from −8 down.
Experiment [6] in a line: PSAC antagonists in infected red cells, primary screen, cell-based, P. falciparum Indochina, OD700, 18 h (AID 1157). To be noted: P. falciparum Indochina infected erythrocytes, osmotic lysis OD700, 18 h; higher = more signal, called active from +8 up or from −8 down.
Experiment [7] in a line: modulators of S6 phosphorylation in cells, primary screen, cell-based, A549, cytoblot, luminescence, serum-stimulated (AID 1158).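 Also: serum-stimulated A549 lung adenocarcinoma cells; signal is phosphorylated S6 detected by cytoblot immunostaining with HRP secondary.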 To be noted: A549 phospho-S6 cytoblot, 5 h, higher = more signal.
In experiment [8] the target is NADPH oxidase 2 (Homo sapiens) (UniProt P04839). Briefly: NOX2-dependent H2O2 signal modulators, primary screen, NOX inhibitor project, cell-based, HEK293-NOX2, PMA-stimulated, Amplex Red fluorescence (AID 1159). Also: test concentration not given here. To be noted: 45 min, higher = more signal, called active from +8 up or from −8 down.
Chain of NADPH oxidase 2 (Homo sapiens) (P04839 whole entry, looked up): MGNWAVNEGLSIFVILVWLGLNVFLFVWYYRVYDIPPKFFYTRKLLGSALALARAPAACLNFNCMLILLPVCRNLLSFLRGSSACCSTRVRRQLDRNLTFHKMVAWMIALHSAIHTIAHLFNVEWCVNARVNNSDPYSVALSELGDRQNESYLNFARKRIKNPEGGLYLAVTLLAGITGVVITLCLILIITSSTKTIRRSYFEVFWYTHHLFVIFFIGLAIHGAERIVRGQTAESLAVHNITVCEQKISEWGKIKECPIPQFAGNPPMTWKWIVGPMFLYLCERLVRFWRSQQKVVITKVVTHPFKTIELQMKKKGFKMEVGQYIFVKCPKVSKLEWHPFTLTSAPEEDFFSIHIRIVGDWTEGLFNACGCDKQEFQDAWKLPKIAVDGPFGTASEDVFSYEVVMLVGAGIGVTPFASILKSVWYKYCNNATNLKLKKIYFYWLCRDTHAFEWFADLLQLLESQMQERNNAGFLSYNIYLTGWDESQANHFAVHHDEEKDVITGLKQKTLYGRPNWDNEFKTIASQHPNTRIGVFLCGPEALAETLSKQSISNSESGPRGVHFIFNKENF
The target in experiment [9] is NADPH oxidase 4 (Homo sapiens) (UniProt Q9NPH5). Briefly: NOX4-dependent H2O2 signal modulators, primary screen, NOX inhibitor project, cell-based, HEK293-NOX4, tetracycline-induced, Amplex Red fluorescence (AID 1160). To be noted: 45 min, higher = more signal, called active from +8 up or from −8 down.
Chain of NADPH oxidase 4 (Homo sapiens) (Q9NPH5 whole entry, looked up): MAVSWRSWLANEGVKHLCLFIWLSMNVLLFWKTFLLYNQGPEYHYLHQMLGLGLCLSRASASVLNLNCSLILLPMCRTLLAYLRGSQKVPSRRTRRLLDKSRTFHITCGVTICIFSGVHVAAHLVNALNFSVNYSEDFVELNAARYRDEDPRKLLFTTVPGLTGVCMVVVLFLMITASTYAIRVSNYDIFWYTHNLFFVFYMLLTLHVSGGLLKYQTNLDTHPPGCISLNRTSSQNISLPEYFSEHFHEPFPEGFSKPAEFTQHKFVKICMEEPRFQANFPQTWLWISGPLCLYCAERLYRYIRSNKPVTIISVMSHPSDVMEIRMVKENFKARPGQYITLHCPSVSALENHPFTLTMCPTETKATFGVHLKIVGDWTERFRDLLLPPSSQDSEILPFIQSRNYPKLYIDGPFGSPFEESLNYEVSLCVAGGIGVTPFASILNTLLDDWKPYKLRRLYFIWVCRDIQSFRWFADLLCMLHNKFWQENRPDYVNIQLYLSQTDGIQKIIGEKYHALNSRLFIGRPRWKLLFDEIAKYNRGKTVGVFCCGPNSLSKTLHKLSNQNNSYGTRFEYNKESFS
The target in experiment [10] is NADPH oxidase 5 (Homo sapiens) (UniProt Q96PH1). Briefly: NOX5-dependent H2O2 signal modulators, primary screen, NOX inhibitor project, cell-based, HEK293-NOX5, Amplex Red fluorescence (AID 1161). To be noted: HEK293-NOX5, ionomycin, 45 min, higher = more signal.
Chain of NADPH oxidase 5 (Homo sapiens) (Q96PH1 whole entry, looked up): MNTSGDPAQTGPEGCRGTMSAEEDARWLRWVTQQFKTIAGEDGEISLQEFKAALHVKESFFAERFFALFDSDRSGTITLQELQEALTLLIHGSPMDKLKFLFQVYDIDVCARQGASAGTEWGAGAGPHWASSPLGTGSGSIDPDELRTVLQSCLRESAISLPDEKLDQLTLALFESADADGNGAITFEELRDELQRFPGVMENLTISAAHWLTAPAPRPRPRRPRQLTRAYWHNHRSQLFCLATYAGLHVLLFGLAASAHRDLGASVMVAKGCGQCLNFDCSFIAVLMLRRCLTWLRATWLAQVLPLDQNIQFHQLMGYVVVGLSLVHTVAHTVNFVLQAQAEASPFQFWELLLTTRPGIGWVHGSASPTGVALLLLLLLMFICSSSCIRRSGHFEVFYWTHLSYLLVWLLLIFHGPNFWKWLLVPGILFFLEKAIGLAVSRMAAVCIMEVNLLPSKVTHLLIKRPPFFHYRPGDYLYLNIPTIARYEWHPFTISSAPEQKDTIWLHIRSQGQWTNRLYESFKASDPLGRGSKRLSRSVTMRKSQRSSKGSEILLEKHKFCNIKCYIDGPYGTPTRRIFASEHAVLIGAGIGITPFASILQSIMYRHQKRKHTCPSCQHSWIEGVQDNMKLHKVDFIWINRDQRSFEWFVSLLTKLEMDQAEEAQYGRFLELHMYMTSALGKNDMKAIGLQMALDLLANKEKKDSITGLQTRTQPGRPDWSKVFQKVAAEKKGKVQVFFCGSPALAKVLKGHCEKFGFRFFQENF
Experiment [11] is described as follows: A549 cell viability effects, profiling panel, calcein-AM fluorescence, 48 h, basal (AID 1162). Also: test concentration not given here. To be noted: higher = more signal.
Experiment [12] in a line: adipocyte viability effects, profiling panel, cell-based, 3T3-L1 adipocytes, calcein-AM fluorescence, 48 h, basal (AID 1163). Also: test concentration not given here. As to conditions: 3T3-L1 adipocytes viability, higher = more signal.
Experiment [13] is described as follows: HepG2 cell viability effects, profiling panel, calcein-AM fluorescence, 48 h, basal (AID 1164). Also: test concentration not given here. To be noted: higher = more signal.
A short description of experiment [14]: MM1S cell viability effects, profiling panel, calcein-AM fluorescence, 48 h, basal (AID 1165).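 Also: viability of MM1S multiple myeloma cells under basal unstimulated conditions; test concentration not given here.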 As to conditions: higher = more signal.
A short description of experiment [15]: basal RPMI8226 viability, no added stimulus, profiling panel, cell-based, calcein-AM fluorescence, 48 h, PK04 Diversity Set (AID 1166).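 Also: cells grown under basal conditions without added stimulus; test concentration not given here.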 As to conditions: RPMI8226 myeloma viability, higher = more signal.
The nature of experiment [16]: basal HepG2 mitochondrial membrane potential changes, profiling panel, cell-based, JC-1 fluorescence, 24 h, 100 nL compound (AID 1167). Also: test concentration not given here. To be noted: higher = more signal.
Experiment [17] can be described thus: basal 3T3-L1 adipocyte mitochondrial potential changes, profiling panel, cell-based, JC-1 fluorescence, 3T3-L1 adipocytes, 24 h, 100 nL compound (AID 1168). Also: test concentration not given here. As to conditions: JC-1 mitochondrial fluorescence, higher = more signal, called active from +8 up or from −8 down.
A short description of experiment [18]: basal RPMI8226 mitochondrial membrane potential changes, profiling panel, cell-based, JC-1 fluorescence, 24 h, 100 nL compound (AID 1169). Also: test concentration not given here. To be noted: RPMI8226 myeloma, JC-1 mitochondrial potential fluorescence, higher = more signal.
Experiment [19] in a line: basal MM1S mitochondrial membrane potential changes, profiling panel, cell-based, JC-1 fluorescence, 24 h, 100 nL compound (AID 1170). Also: test concentration not given here. As to conditions: higher = more signal.
The nature of experiment [20]: A549 lung cancer cell viability effects, profiling panel, resazurin fluorescence, 24 h, PK04 Diversity Set (AID 1171). Also: test concentration not given here. To be noted: higher = more signal, called active from +8 up or from −8 down. (Alamar Blue is a resazurin reagent that responds to reducing activity.)

Active and inactive are the calls of the source.

Consider `CN(C)CCCC[C@@H]1NC(=O)[C@H]2C[C@@H](C(=O)NCc3ccc(F)cc3)[C@@H](c3ccc(O)cc3)N2C1=O`, for which the z-score in experiment [1] was 0.104 (inactive); in experiment [3], 1.2 (inactive); in [4], -0.0251 (inactive); in experiment [5], -6.5 (inactive); in [6], 0.153 (inactive); in experiment [7] it was -0.449. Further, the z-score in [8] is 0.0836 (inactive); in experiment [9], 0.799 (inactive); in [10] it was 0.195; in [11], 0.334; in [12], 0.0359; in experiment [13], -0.372. Also, the z-score was -0.0511 in [14]; -0.23 in [15]; 1.28 in experiment [16]; -0.365 (inactive) in experiment [17]; -0.152 in experiment [18]; 0.195 in [19]. Further, the z-score in [20] is 0.377 (inactive). The molecule further showed a composite z-score in experiment [2] of 0.364.

Consider `CC=CC(O)C1C=CC2C(=O)N(C)C(=O)C2N1NC(=O)OC(C)(C)C` (stereo not given), for which the z-score in experiment [1] was -1.06 (inactive); in experiment [3], -0.597 (inactive); in experiment [4], 0.43 (inactive); in [5], -0.0501 (inactive); in experiment [6], 0.556 (inactive); in experiment [7] it was -1.42. Besides, the z-score in [8] is -0.798 (inactive); in experiment [9] it was -1.37 (inactive); in experiment [10] it was -1.22; in experiment [11], -0.73; in [12], -0.604; in experiment [13], -0.39. Further, the z-score in experiment [14] is -0.354; in [15] it was -0.303; in [16], -1.55; in experiment [17], -0.238 (inactive); in experiment [18] it was 0.397; in [19], 0.163. In experiment [20], the z-score was -0.383 (inactive). In addition, the composite z-score in experiment [2] is 0.277.

For `CC(C)C(=C=CC[C@@H](O)c1ccc(OCCO)cc1)CCO`, the z-score in [1] was 1.7 (inactive); in [3] it was 2.86 (inactive); in experiment [4] it was -0.421 (inactive); in experiment [5], -0.143 (inactive); in [6], -1.58 (inactive); in [7], 1.42. The z-score in experiment [8] is -1.47 (inactive); in [9], -0.462 (inactive); in [10], -0.971; in [11], -0.45; in experiment [12], 0.721; in experiment [13], -0.164. The z-score in experiment [14] was 0.626; in experiment [15], 0.991; in experiment [16], 0.871; in [17] it was 0.437 (inactive); in [18], -0.21; in experiment [19], -1.11. Further, the z-score in experiment [20] was 1.22 (inactive). Besides, the composite z-score in [2] was -0.0054.

`CCCCC(=C=CC[C@@H](O)c1cccc(OCCO)c1)CCO`: the z-score is 0.896 (inactive) in experiment [1]; 6.54 (inactive) in [3]; 1.02 (inactive) in experiment [4]; 0.842 (inactive) in [5]; 0.528 (inactive) in experiment [6]; 1.3 in experiment [7]. Further, the z-score in [8] was -0.681 (inactive); in experiment [9], -0.283 (inactive); in [10] it was -1.8; in experiment [11] it was 1.58; in experiment [12], -0.634; in [13] it was 0.98. The z-score is 0.859 in [14]; 0.0922 in experiment [15]; 0.416 in experiment [16]; 1.27 (inactive) in experiment [17]; 0.044 in [18]; -1.09 in experiment [19]. Further, in experiment [20], the z-score was 1.06 (inactive). Further, the composite z-score in [2] is -0.142.

For `CCCCCN1CC=CC23O[C@@H]4C=CCOC(=O)[C@@H]4[C@H]2C(=O)N(CCCCCO)[C@@H]3C1=O` (stereo not given in full), the z-score in experiment [1] was 1.73 (inactive); in [3], 1.47 (inactive); in [4], 0.702 (inactive); in [5], 1.45 (inactive); in experiment [6], 0.601 (inactive); in [7] it was 0.461. Moreover, the z-score in experiment [8] is 1.35 (inactive); in experiment [9], 0.575 (inactive); in [10], 1.94; in [11] it was -0.438; in [12] it was -0.28; in experiment [13], -1.03. The z-score was 1.27 in [14]; -1.6 in [15]; -0.012 in experiment [16]; 0.211 (inactive) in [17]; 0.85 in [18]; 0.876 in [19]. The z-score in [20] is -0.0947 (inactive). The composite z-score in [2] was -0.0766.

With `COc1ccc(C(O)C2C=CC3C(=O)N(C)C(=O)C3N2Nc2ccc([N+](=O)[O-])cc2[N+](=O)[O-])cc1OCc1ccccc1` (stereo not given), the z-score in experiment [1] is -1.07 (inactive); in experiment [3] it was -0.686 (inactive); in experiment [4], 0.958 (inactive); in experiment [5], 0.0971 (inactive); in experiment [6] it was 0.975 (inactive); in [7] it was -1.21. For the same molecule, the z-score is 0.0939 (inactive) in experiment [8]; 0.703 (inactive) in [9]; 2.34 in [10]; -0.65 in experiment [11]; -0.861 in experiment [12]; 0.166 in experiment [13]. Further, the z-score in experiment [14] is 0.106; in [15], -0.499; in experiment [16] it was -0.475; in [17] it was -0.74 (inactive); in experiment [18] it was 0.0687; in experiment [19] it was -0.371. In addition, the z-score in experiment [20] was -0.682 (inactive). The composite z-score in experiment [2] came to 0.703.

With `CCC[C@@H]1C=C(C(=O)OCC)[C@H](c2ccccc2)N1S(=O)(=O)c1ccc(C)cc1`, the z-score in experiment [1] was -0.843 (inactive); in [3], -0.0086 (inactive); in experiment [4] it was 0.979 (inactive); in [5] it was -0.628 (inactive); in experiment [6] it was 0.0962 (inactive); in experiment [7] it was -0.788. In addition, the z-score in [8] is -0.671 (inactive); in experiment [9], -0.646 (inactive); in [10] it was -0.135; in [11], -1.78; in experiment [12], -0.937; in [13], -2.37. For the same molecule, the z-score in [14] is -1.19; in [15] it was -2.96; in experiment [16], 3.86; in experiment [17], 0.437 (inactive); in [18] it was -0.756; in [19] it was -0.65. In addition, the z-score in experiment [20] was 1.8 (inactive). Also, in [2], the composite z-score amounted to 0.316.

With `CCN(CC)c1ccc(N2CC=CC34O[C@@H]5C=CCOC(=O)[C@@H]5[C@H]3C(=O)N(CCO)[C@@H]4C2=O)cc1` (stereo not given in full), the z-score is 1.51 (inactive) in experiment [1]; 0.116 (inactive) in experiment [3]; 0.0907 (inactive) in [4]; 0.714 (inactive) in experiment [5]; -0.0665 (inactive) in [6]; -0.221 in experiment [7]. In addition, the z-score was -0.0361 (inactive) in experiment [8]; 0.364 (inactive) in experiment [9]; 0.613 in experiment [10]; 1.22 in [11]; 0.273 in experiment [12]; 0.662 in experiment [13]. The z-score is -0.783 in experiment [14]; 0.38 in experiment [15]; 0.396 in experiment [16]; 0.537 (inactive) in experiment [17]; -0.0585 in experiment [18]; 0.0601 in experiment [19]. Also, in experiment [20], the z-score was 0.588 (inactive). The composite z-score in [2] was 0.0434.

Consider `C=C(COC)C(=O)CC[C@@H](OC(C)=O)c1ccc(OCCO)cc1`, for which the z-score in [1] was -0.297 (inactive); in experiment [3] it was 2.52 (inactive); in experiment [4], 0.27 (inactive); in experiment [5], 0.133 (inactive); in [6] it was 0.0871 (inactive); in experiment [7], 0.239. The z-score in experiment [8] is -0.352 (inactive); in experiment [9], -0.885 (inactive); in experiment [10], -0.112; in experiment [11] it was 0.453; in experiment [12] it was 0.327; in experiment [13], -0.446. Also, the z-score was -3.18 in experiment [14]; -0.311 in [15]; -1.28 in [16]; -0.979 (inactive) in experiment [17]; -0.652 in experiment [18]; -0.655 in [19]. In addition, the z-score in experiment [20] was -0.412 (inactive). The molecule also had a composite z-score in [2] of -0.007.

Values taken from PubChem BioAssay.
